Source: PubChem (The Scripps Research Institute Molecular Screening Center)
Rows were chosen to be rich in hits. Some 3.5% of all compounds tested hit in one or more screens of this group.
TEAD-YAP inh – TEAD-YAP interaction inhibition; inhibition, % at 9.12 µM; 640,000 compounds, 1.4% hits; HEK-TIYL cells, TEAD-Gal4/YAP UAS-luciferase luminescence; in the data active means inhibition above about 32%
GPR151 ag – activators of human GPR151; PathHunter beta-arrestin GPR151 cells, luminescence; activation, % at 11.2 µM; 650,000 compounds, 1% hits; in the data active means activation above about 4.9%
MITF primary – inhibitors of human MITF; AID 1259374; AlphaScreen MITF homodimerization, bead proximity signal; 650,000 compounds, 0.91% hits; inhibition, % at 2.6 µM; in the data active means inhibition above about 50%
FBW7 activator – human FBW7 E3 ligase activation, primary screen; AID 1259310; Q969H0; normalized activity (activation), % at 26.1 µM; 650,000 compounds, 0.13% hits; AlphaScreen FBW7–phospho-cyclin E peptide binding, activator screen; in the data active means normalized activity above about 1.9%;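 further: purified mutant Fbw7 with reduced substrate affinity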
GPR151 confirm – confirmation of human GPR151 activators | shares compounds with GPR151 ag | GPR151 PathHunter beta-arrestin cells, luminescence, 90 min; % of EA-reagent control over plate median | activation, % at 11.2 µM | 6,700 tested, under 10 active | AID 1508609;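 active means mean percent activation across replicates above the confirmation screen cutoff of 4.91%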
GPR119 ag – activates human GPR119 in a GPR151 counter-screen; shares compounds with GPR151 ag; GPR119 PathHunter beta-arrestin cells, luminescence, 90 min; 0 = compound-well median, 100 = enzyme-acceptor control; activation, % at 11.2 µM; 6,700 compounds, 0.3% hits; AID 1508611;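 active means mean percent activation in the counterscreen above 29.09%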;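 further: counterscreen on off-target GPR119 to flag nonselective hits from the GPR151 activator screen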
Target sequence (Q8TDV5 whole entry, looked up): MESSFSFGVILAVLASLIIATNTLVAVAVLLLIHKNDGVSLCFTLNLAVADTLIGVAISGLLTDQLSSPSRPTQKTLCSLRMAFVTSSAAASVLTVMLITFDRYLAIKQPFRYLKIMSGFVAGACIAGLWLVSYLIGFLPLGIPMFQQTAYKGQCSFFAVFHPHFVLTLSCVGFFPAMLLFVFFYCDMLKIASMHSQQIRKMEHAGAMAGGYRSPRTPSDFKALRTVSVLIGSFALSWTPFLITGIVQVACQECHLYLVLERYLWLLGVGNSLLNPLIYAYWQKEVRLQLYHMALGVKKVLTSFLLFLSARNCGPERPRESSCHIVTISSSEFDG
Of the large screens only hits and unclear results are named; the others gave an inactive call (follow-up assays come after a bar, where shown).

O=c1c(-c2ccccc2)[n+]([O-])c2ccccc2n1OCc1ccccc1[N+](=O)[O-]	GPR151 ag 6.0 | GPR151 confirm inactive | GPR119 ag inactive
CCCCC[C@@H](O)/C=C/[C@H]1[C@H](O)CC(=O)[C@@H]1CCCCCCC(=O)O	GPR151 ag 7.2 (no result: TEAD-YAP inh, FBW7 activator) | GPR151 confirm inactive | GPR119 ag inactive
COc1cc(C(=O)Nc2ccc3oc(-c4ccc(I)cc4)nc3c2)cc(OC)c1OC	GPR151 ag 20.9 | GPR151 confirm inactive | GPR119 ag inactive
O=C(Nc1cccs1)N1CCC(Cn2cnc3ccccc32)CC1	none
CN1CCN(CC(=O)N/N=C\c2ccccc2O)CC1	none
CC1CN(C(=O)c2cc(C(C)C)n(-c3nc4ccccc4s3)n2)CC(C)O1 (stereo not given)	GPR151 ag 5.7 | GPR151 confirm inactive | GPR119 ag inactive
CCOC(=O)C1(CC2CCCCO2)CCN(C(=O)CSc2ncccn2)CC1 (stereo not given)	GPR151 ag 4.9 | GPR151 confirm inactive | GPR119 ag inactive
CCOC(=O)N1CCC(N(CCOC)C(=S)Nc2cccc(C(F)(F)F)c2)CC1	none
CCSc1nnc(NC(=O)c2csc3ccccc23)s1	none
O=C(Nc1ccc(N2CCOCC2)c2nonc12)c1ccccc1Cl	none
c1cc(-n2cnc3c(NCCN4CCOCC4)nc(NCCN4CCOCC4)nc32)cs1	none
CC(Oc1ccccc1)C(=O)Nc1ccc(F)cc1F (stereo not given)	GPR151 ag 5.3 | GPR151 confirm inactive | GPR119 ag inactive
CSc1cccc(NC(=O)CN(c2ccc3c(c2)OCO3)S(C)(=O)=O)c1	none
CN(c1ccc(C(=O)Nc2ccc(F)c(Cl)c2)cc1)S(=O)(=O)c1ccccc1	GPR151 ag 5.4 | GPR151 confirm inactive | GPR119 ag inactive
O=C(O)CCn1c(=O)oc2cc(S(=O)(=O)O)ccc21	GPR151 ag 7.5 | GPR151 confirm inactive | GPR119 ag inactive
COc1ccccc1NC(=O)C1CCN(C(=O)c2ccc([N+](=O)[O-])cc2)CC1	none
CC(C)c1ccc(-n2cc(-c3ccc(C(=O)N4CCCC4)cn3)cn2)cc1	GPR151 ag 6.2 | GPR151 confirm inactive | GPR119 ag inactive
CC(=O)N1CCN(C(=O)c2ccc3c(c2)OCO3)CC1	GPR151 ag 5.5 | GPR151 confirm inactive | GPR119 ag inactive
CCN1CCN(C(=S)c2ccc(O)c(OC)c2)CC1	none
CCc1ccc(-c2nc3cc(NC(=O)c4cccc(C)c4)ccc3o2)cc1	GPR151 ag 8.2 | GPR151 confirm inactive | GPR119 ag inactive
CCOC(=O)c1c(NC(=O)c2ccccc2)sc2c1CCC(C)C2 (stereo not given)	none
COc1ccccc1S(=O)(=O)Cc1ccc(C(=O)N2CCOCC2)o1	GPR151 ag 46 | GPR151 confirm inactive | GPR119 ag inactive
COc1oc(-c2ccc(C)cc2)nc1C(F)(F)F	none
COc1ccc(N2C(=O)NC(=O)/C(=C\c3ccc(O)c([N+](=O)[O-])c3)C2=O)cc1	GPR151 ag 5.8 | GPR151 confirm inactive | GPR119 ag inactive
CC(C)n1cnc2c(NCCO)nc(-c3ccc(C(N)=O)cc3)nc21	none
COc1ccc(-c2nc(C#N)c(Nc3ccc4c(c3)OCO4)o2)cc1	none
COc1ccccc1OCCOCCN1CC(C)OC(C)C1 (stereo not given)	none
CCN(CC)S(=O)(=O)c1ccc2c(c1)c(=O)c(C(=O)N(C)CCC#N)cn2C	GPR151 ag 6.1 | GPR151 confirm inactive | GPR119 ag inactive
OC(COc1ccc2ccccc2c1Cl)Cn1ccnc1 (stereo not given)	GPR151 ag 5.0 | GPR151 confirm inactive | GPR119 ag inactive
c1ccc(-c2cc(Nc3ccc4c(c3)OCCO4)ncn2)cc1	none
COc1ccc(/C=C2\C(=O)NC(=O)N(c3ccc(Br)cc3)C2=O)c(OC)c1	GPR151 ag 7.3 | GPR151 confirm inactive | GPR119 ag inactive
Cc1ccccc1OCC(=O)N(C(C)C)C(C)C	GPR151 ag 8.9 | GPR151 confirm inactive | GPR119 ag inactive
Cc1ccccc1-c1nc(CSCC(=O)N2CCOCC2)c(C)o1	none
COc1ccc(/C=C2\SC(=O)N(CC(=O)Nc3ccc(F)cc3)C2=O)cc1O	GPR151 ag 6.2 | GPR151 confirm inactive | GPR119 ag inactive
CC1CCC(C(C)C)C(OC(=O)CSc2cccc[n+]2[O-])C1 (stereo not given)	GPR151 ag 4.9 | GPR151 confirm inactive | GPR119 ag inactive
Cc1ccc(S(=O)(=O)N2CCCc3ccccc32)cc1C	none
CC(=O)N1N=C(c2ccccc2)CC1c1cn(-c2ccccc2)nc1-c1ccc(C)cc1 (stereo not given)	GPR151 ag 6.0 | GPR151 confirm inactive | GPR119 ag inactive
CCCN(CCC)S(=O)(=O)c1ccc(NC(=O)CCc2ccccc2)cc1	GPR151 ag 7.6 | GPR151 confirm inactive | GPR119 ag inactive
CCOC(=O)C1=C(O)/C(=C/c2ccc(-c3ccc(C(=O)O)cc3)o2)SC1=Nc1ccc(C)cc1	none
COc1cccc(C2=CC(c3ccc(OC)c(OC)c3OC)n3ncnc3N2)c1 (stereo not given)	none
O=C(NCCCN1CCCC1=O)c1cccc(-c2ccc(C(=O)NC3CC3)cc2)c1	GPR151 ag 6.1 | GPR151 confirm inactive | GPR119 ag inactive
Cc1ccc2nsnc2c1S(=O)(=O)Nc1ccc(C(=O)O)cc1	none
O=C(Nc1ccc(S(=O)(=O)NCCc2ccccc2)cc1)c1cccc([N+](=O)[O-])c1	none
CCOCCOC(=O)C1=C(C)NC2=C(C(=O)CC(c3ccc(Cl)cc3)C2)C1c1ccc(O)cc1 (stereo not given)	none
O=C(NCCC(=O)OCC(=O)c1ccc(Cl)s1)NC12CC3CC(CC(C3)C1)C2	none
CCOC(=O)C1=C(c2ccc([N+](=O)[O-])cc2)Nc2[nH]c(=O)[nH]c(=O)c2C1c1ccccc1 (stereo not given)	none
S=C1NC2=C(C(c3ccc(Br)cc3)N1)N1CCC2CC1 (stereo not given)	GPR151 ag 5.7 | GPR151 confirm inactive | GPR119 ag inactive
COc1cc(CN2CCCN(C)CC2)cc2c1OCO2	none
CC1Cc2ccccc2N1S(=O)(=O)c1nnc(NC(=O)c2ccc(Cl)cc2)s1 (stereo not given)	none
O=C(Cc1ccc(Cl)cc1)Nc1ccc2oc(-c3ccccc3F)nc2c1	none
CC1CCN(c2ccc(C(=O)NC(C)(C)C)cc2[N+](=O)[O-])CC1	none
CC(C)C(=O)Nc1ccc(NC(=O)c2ccccc2Cl)nc1	GPR151 ag 6.9 | GPR151 confirm inactive | GPR119 ag inactive
CCCOc1ccccc1NC(=O)COc1ccc(C#N)cc1	GPR151 ag 12.1 | GPR151 confirm inactive | GPR119 ag inactive
CC1CCN(C(=O)c2ccc3snnc3c2)CC1	none
Cn1cc(CC(=O)NCCN2CCN(Cc3ccccc3)CC2)c2ccccc21	GPR151 ag 5.2 | GPR151 confirm inactive | GPR119 ag inactive
COc1cc(Nc2nc(Nc3ccc(C(F)(F)F)cc3)nc3c2ncn3-c2ccsc2)cc(OC)c1OC	none
Nc1c(C(=O)Nc2ccc(Br)cc2)nnn1Cc1cccc(Cl)c1	none
